# Most compounds without a hit are left out; they make up all but 9.2% or so of the library.
# ELG1 genotox: qHTS screen for small molecules that induce genotoxicity in human embryonic kidney (HEK293T) cells expressing luciferase-tagged ELG1 | HEK293T ELG1-luciferase reporter, luminescence, 16 h | hit rate 1.3% among 330,000 | Potency, µM (series often up to 46 µM), inactives show top-dose activity change, positive = activation, actives largely listed as activators; also: % of control where 0% means no effect; nearly all actives have a fitted effect of over 60% in size
#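 16 hr compound incubation (37 °C, 5% CO2) of HEK293T cells carrying luciferase-tagged ELG1; luciferase then measured by ONE-Glo luminescence after 30 min at RT.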
# FLuc modulator: qHTS profiling assay for firefly luciferase inhibitor/activator using purifed enzyme and Km concentrations of substrates (counterscreen for miR-21 project). Luciferin 4-monooxygenase (Photinus pyralis), P08659. purified FLuc, Km substrates, luminescence inhibition. Potency, µM (doses to about 57.5 µM), inactives show at the highest dose activity change, negative = inhibition, most hits filed as inhibitors. hit rate 6.9% among 360,000;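 also: plate controls were vehicle for no effect and reference inhibitor for full effect; nearly all actives have a fitted effect of over 55% in size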
# Target sequence (P08659 whole entry, looked up): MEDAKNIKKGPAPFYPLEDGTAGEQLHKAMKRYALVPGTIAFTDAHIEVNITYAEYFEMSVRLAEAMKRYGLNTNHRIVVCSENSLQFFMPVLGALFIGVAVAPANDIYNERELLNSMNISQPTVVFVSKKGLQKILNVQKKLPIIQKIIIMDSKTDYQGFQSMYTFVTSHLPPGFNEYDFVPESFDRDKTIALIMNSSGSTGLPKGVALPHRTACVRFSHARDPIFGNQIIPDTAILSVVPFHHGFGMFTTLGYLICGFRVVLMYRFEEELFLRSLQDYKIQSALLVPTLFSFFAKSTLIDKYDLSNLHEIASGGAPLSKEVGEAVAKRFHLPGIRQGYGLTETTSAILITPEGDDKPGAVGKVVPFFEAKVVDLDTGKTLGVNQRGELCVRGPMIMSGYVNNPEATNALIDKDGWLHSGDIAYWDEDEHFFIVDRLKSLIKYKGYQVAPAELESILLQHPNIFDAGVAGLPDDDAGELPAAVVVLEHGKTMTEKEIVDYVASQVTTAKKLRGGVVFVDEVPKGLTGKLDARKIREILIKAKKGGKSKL
#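 Biochemical qHTS of compounds, final roughly 60 µM downward over six points, against 10 nM purified firefly luciferase using Km concentrations of substrates (10 uM D-luciferin, 10 uM ATP) in Tris acetate pH 7.5 buffer; luminescence output.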
# SMN2 splice enh: qHTS Assay for Enhancers of SMN2 Splice Variant Expression; HEK293 SMN2-luciferase splicing reporter, luminescence, 30-36 h; Potency, µM (highest dose often 46.1 µM), without a hit: at the highest dose activity change, positive = activation, most hits filed as activators; hit rate 2.8% among 210,000; also: % of control where 0% means no effect; nearly all actives have a fitted effect of over 55% in size
#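 HEK293 cells carry an SMN2 minigene-luciferase reporter in which exon 7 inclusion puts luciferase in frame. Cells were seeded at 2000 cells/well, attached for 10-12 hours, then exposed to compounds for 30-36 hours at 37C before ONE-Glo luminescence.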
# NPC1 prom act: qHTS Assay for NPC1 Promoter Activators; Huh7 NPC1 promoter luciferase reporter, 24 h; Potency, µM (titrated, usually from 9.22 µM), for the others: at the highest dose activation, hits mostly activators; hit rate 2.4% among 320,000; also: % of control where 0% means no effect; nearly all actives have a fitted effect of over 60% in size
#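 Huh7 reporter cells (NPC1 promoter driving luciferase) are dosed with compound for 24 h at 37 °C, 5% CO2; luciferase detection reagent is then added and luminescence measured after 10 min at ambient temperature.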
# ELG1 DNA repair: qHTS screen for small molecules that inhibit ELG1-dependent DNA repair in human embryonic kidney (HEK293T) cells expressing luciferase-tagged ELG1 | HEK293T ELG1-luciferase reporter, luminescence, 16 h; DNA damage induced by 5-fluorouridine | Potency, µM (top dose mostly 46.1 µM), inactives show at the highest dose activity change, negative = inhibition, hits mostly inhibitors | hit rate 2.3% among 330,000; also: % is scaled to controls: 0 for no effect and ±100 for the full control effect; nearly all actives have a fitted effect of over 55% in size
#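 DMSO vehicle served as the neutral condition. Each well held 2,000 cells given 5-fluorouridine plus compound; after 16 hr at 37 °C/5% CO2, ONE-Glo was added and luciferase measured 30 min later.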
# Rab9 promoter act: qHTS Assay for Rab9 Promoter Activators; Potency, µM (titrated, usually from 9.22 µM), for inactives: at the top dose activation, negative = inhibition, usual class: activators; hit rate 2.8% among 320,000; Huh7 Rab9 promoter-luciferase reporter, luminescence, 24 h; also: % of control where 0% means no effect; nearly all actives have a fitted effect of over 60% in size
#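 Steps: seed 1500 Huh7 Rab9-luc cells per well, rest 2 h at 37 °C; add compound in DMSO; incubate 24 h; add luciferase reagent, 10 min ambient; read luminescence.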
# * marks the source's active call; other numbers are inactive results; ? = inconclusive; . = no result given. Calls follow the shape of the dose curve; as a rule, active = well fitted curve in the direction sought with a large enough effect; inconclusive = small, poorly fitted or top-dose-only effect, or another doubt; inactive = no such curve, though single readings can be large; an effect the other way counts as inactive or inconclusive. Potency is read from the fitted curve at half-maximal effect.
SMILES,ELG1 genotox,FLuc modulator,SMN2 splice enh,NPC1 prom act,ELG1 DNA repair,Rab9 promoter act
COc1ccccc1Nc1nc(NCc2ccco2)c2ccccc2n1,-10%,19µM*,.,2%,21µM*,-14%
Cc1cc(NC(=O)Nc2ccc(Cl)c(Cl)c2)n(-c2ccccc2)n1,-5%,-17%,.,-2%,0%,16%
O=C(Nc1ccc2nc(-c3cccnc3)[nH]c2c1)C12CC3CC(CC(C3)C1)C2,3%,11µM*,13%,14%,-3%,2%
Cc1ccc(COC(=O)c2ccc3ccccc3n2)cc1,2%,15µM*,.,0%,-14%,4%
Oc1ccc(/C=N/N2CCCCC2)c(O)c1O,-6%,?,.,-3%,-8%,0%
Nc1ccc(C(=O)Oc2ccc([N+](=O)[O-])cc2)c(O)c1,-1%,15µM*,.,-2%,9%,2%
COc1ccc(-c2nc3ccccc3n3c(-c4ccccc4)c4c(=O)n(C)c(=O)n(C)c4c23)cc1,.,3%,-17%,.,.,.
COc1cc(/C=C2\SC(=Nc3ccc(F)cc3)N(c3ccc(F)cc3)C2=O)ccc1OCC(=O)O,-4%,?,-12%,-3%,-4%,-8%
COC(=O)c1ccc(C2C(C(=O)c3ccco3)=C(O)C(=O)N2CC2CCCO2)cc1 (stereo not drawn),5%,0%,.,2%,24%,4%
Cc1ccccc1C(=O)NCCc1nnc(SCC(=O)Nc2nc(-c3ccccc3)cs2)n1C,-1%,-3%,6%,18%,?,14%
Cc1c(C(=O)N2CCCCCC2)c(S(=O)(=O)Nc2ccc(OC(F)(F)F)cc2)c(C)n1C,.,1%,.,.,.,.
COc1ccc(C(=O)Nc2cc3c4c(c2)CC(=O)N4CCC3)cc1,?,21µM*,.,8%,?,22%
O=C(NCCc1c[nH]c2ccccc12)c1cnc2sccn2c1=O,8.2µM*,15µM*,14µM*,3.5µM*,?,4.5µM*
CC1CCCCN1CCNC(=O)c1ccc(Cn2c(SCc3ccccc3)nc3cccnc32)cc1 (stereo not drawn),.,13µM*,8%,.,.,.
CCCC(=O)NCCc1c2n(c3ccc(OC)cc13)Cc1ccccc1-2,.,.,-13%,.,.,.
Cc1ccc(C(=O)CSc2cnc3ccccc3n2)cc1C,9.2µM*,7.6µM*,-73%,-3%,?,-1%
CCN(c1ccc(OC)cc1)S(=O)(=O)c1nnc(NC(=O)COc2ccc(F)cc2)s1,-2%,-2%,.,-1%,-1%,-3%
COc1cccc(-c2ncnn2-c2sc3c(c2C#N)CCCCC3)c1OC,.,0.95µM*,9%,.,.,.
O=C(Nc1nccs1)c1cn2ccccc2n1,?,1.3µM*,.,0.32µM*,?,0.11µM*
CCCN(CCC)CCCNC(=O)c1ccc(CS(=O)(=O)c2c(Cl)cccc2Cl)o1,-5%,2%,.,-3%,0%,-6%
CCCc1nn2c(N)c(/C=C3\C=Nc4ccccc43)c(=O)nc2s1,1%,-16%,15%,-2%,-2%,2%
COc1ccc(-c2cc3ncc(-c4ccccc4)c(N)n3n2)cc1,?,0.95µM*,11µM*,1.4µM*,?,1.8µM*
Cn1c(SCc2ccccc2Cl)nc2ccccc21,5.8µM*,6µM*,111%,2.5µM*,?,?
CCCSc1nsc(NC(=O)CCC)n1,8%,12µM*,5µM*,2.8µM*,?,1.4µM*
O=C(COC(=O)c1cccnc1)c1ccc(Cl)c(Cl)c1,1%,17µM*,-2%,-3%,9%,0%
SMILES,ELG1 genotox,FLuc modulator,SMN2 splice enh,NPC1 prom act,ELG1 DNA repair,Rab9 promoter act
COc1ccc(Oc2nc3c(c(=O)n(C)c(=O)n3C)n2C)cc1,-17%,1%,.,10%,9.2µM*,3%
O=C(c1cc(-c2cccnc2)nc2ccccc12)N1CCCc2ccccc21,-5%,-19%,-7%,-4%,21µM*,1%
CCOc1ccc(NC(=O)c2ccccc2OC)cc1,?,12µM*,?,?,?,?
COc1ccc(/C=N/Nc2nc(-c3ccc(C)cc3)c(NC(C)=O)s2)cc1,7%,5.4µM*,.,10%,25%,-2%
CC(C)NC(=O)COc1coc(CN2CCN(C(=O)c3ccco3)CC2)cc1=O,1%,6%,.,-2%,14%,-6%
O=C(N/N=C/c1cccc(C(F)(F)F)c1)c1ccccc1O,3%,6.7µM*,-9%,18%,20%,15%
COCCCn1c(-c2ccc(S(=O)(=O)N3CCOCC3)cc2)csc1=Nc1ccccc1,8%,-2%,-24%,-9%,6.5µM*,-21%
CN(CCOc1ccccc1)C(=O)CCc1c[nH]c2ccccc12,1%,-7%,.,16%,?,2%
COc1ccc(Nc2cc(NCCCO)c([N+](=O)[O-])c3nonc23)cc1,6%,0%,.,-2%,0%,1%
Cc1cc(O)c(NC(=O)c2ccc(Br)o2)cc1C,?,?,14µM*,20%,?,17%
Cn1cc(C(=O)NCCc2ccccc2)c(=O)c2cc(S(=O)(=O)N3CCCCC3)ccc21,.,-2%,-5%,.,.,.
CCOc1ccc(S(=O)(=O)N2CCN(c3ccc(C)cc3C)CC2)c2ccccc12,.,5%,-2%,.,.,.
O=C(OCc1nnc(-c2ccc(Cl)cc2)o1)c1ccncc1,-2%,?,-1%,8%,5%,-3%
CNC(=O)C1CCC(Cn2c(=O)c3sccc3n(CC(=O)N3CCC(C)CC3)c2=O)CC1 (stereo not drawn),.,-1%,.,.,.,.
Cc1ccc(C2CC(C(F)(F)F)n3ncc(C(N)=O)c3N2)cc1 (stereo not drawn),-1%,-10%,-10%,7%,-15%,6%
Cc1ccc(Nc2nc(C(=O)N3CCC(C(=O)N4CCN(C)CC4)CC3)cs2)cc1,14%,-17%,7%,14%,12%,18%
O=C(/C=C/Nc1ccccc1O)c1ccco1,21µM*,2.4µM*,.,1%,?,?
N#CCCN(C(=O)COC(=O)CNC(=O)c1ccc(-c2ccccc2)cc1)c1ccc(F)cc1,2%,24µM*,.,-7%,13%,3%
Cc1cc(C)c2cc3c(N)c(C(=O)N4CCc5ccccc5C4)sc3nc2c1,-1%,0%,12%,10%,-4%,-1%

# Screens as filed in PubChem.
